# High-throughput results deposited in PubChem BioAssay by several laboratories.
# Anthrax LF prot – Bacillus anthracis LF protease inhibitors, primary screen, biochemical, multiplex microsphere, MLPCN library; AID 588501, 2011; multiplex microsphere protease cleavage assay; actives 0.12% (n = 360,000); Lethal factor (Bacillus anthracis), P15917; inhibition, % at 10 µM; note: plate controls were buffer without enzyme for full effect and enzyme alone for no effect
# BoNT-A LC inh2 – BoNT/A light chain protease inhibitors, primary screen, biochemical, flow cytometry, MLPCN library; Botulinum neurotoxin type A light chain protease (Clostridium botulinum A str. ATCC 3502); multiplex microsphere protease substrate cleavage; inhibition, % at 10 µM; actives 0.17% (n = 360,000); AID 588499, 2011; note: plate controls were buffer without enzyme for full effect and enzyme alone for no effect
# MazEF act – activators of E. coli MazEF toxin-antitoxin RNase, primary screen, biochemical, fluorescence, uHTS; activation, % at 20 µM; FAM/BHQ RNA-DNA oligo cleavage fluorescence, 5 h; actives 0.32% (n = 350,000); Endoribonuclease toxin MazF (Escherichia coli (strain K12)), P0AE70; in the data active = activation above about 50%
# Autofluor counter – flagged as autofluorescent in microsphere protease counterscreen | compound autofluorescence counterscreen, microsphere flow cytometry; hits give high values | fluorescence intensity (concentration not given with the values) | actives 3.1% (n = 360,000); in the data active = fluorescence intensity above about 16000; inconclusive = no clear call, values can overlap the other calls
# BoNT-F LC inh – BoNT/F light chain protease inhibitors, primary screen, biochemical, flow cytometry, MLPCN library; Multiplex microsphere protease cleavage assay; inhibition, % at 10 µM; actives 0.22% (n = 360,000); in the data active = inhibition above about 35%, passing the limit was not always enough; inconclusive = no clear call, values can overlap the other calls; note: plate controls were buffer without enzyme for full effect and enzyme alone for no effect
# BoNT-A LC CP1 – BoNT/A light chain protease inhibitors, confirmation, biochemical, flow cytometry, cherry pick 1 | shares compounds with BoNT-F LC inh | multiplex microsphere protease assay | inhibition, % at 10 µM | actives 3% (n = 720) | AID 602139, 2011; in the data active = inhibition above about 32%
# BoNTF LC inh 1 – BoNT/F light chain protease inhibitors, confirmation, biochemical, flow cytometry, cherry pick 1 | shares compounds with BoNT-F LC inh | multiplex microsphere protease cleavage assay | inhibition, % at 10 µM | 720 tested, under 10 active; call rule not given here
# Anthrax LF CP1 – Bacillus anthracis LF protease inhibitors, confirmation, biochemical, multiplex microsphere, cherry pick 1; shares compounds with BoNT-F LC inh; multiplex microsphere protease cleavage assay; inhibition, % at 10 µM; 720 tested, under 10 active; AID 602142, 2011; call rule not given here
# Active calls of the source: *; i = inactive; ? = inconclusive; / = no result shown. Rows were chosen to be rich in hits. Some 3.6% of all compounds tested hit in one or more screens of this group. Cut-off read from the data, not from the text of the source, unless noted: active = inhibition above about 30%; inconclusive = no clear call, values can overlap the other calls; inactive = below that.
SMILES,Anthrax LF prot,BoNT-A LC inh2,MazEF act,Autofluor counter,BoNT-F LC inh,BoNT-A LC CP1,BoNTF LC inh 1,Anthrax LF CP1
Fc1ccccc1CCNc1c2c(nc3ncnn13)CCCC2,-6,0,3,4110,-7,/,/,/
CCc1nc2c(OCCOc3ccc(F)cc3)cccn2c1N(C)C(=O)c1cccs1,-8,0,/,4023,-3,/,/,/
COC(=O)c1ccc(COC(=O)c2ccccc2OC)cc1,-1,0,-10,2441,-6,/,/,/
C=CCn1c(N2C(=O)CC(Cc3ccccc3)C2=O)nc2ccccc21 (stereo not given),-2,-1,2,22688*,-2,/,/,/
COc1ccc(NC(=O)/C(C#N)=C\c2ccc(N3CCOCC3)o2)cc1,1,-1,-601,6770,8,/,/,/
O=C(O)c1ccccc1C(=O)NCc1cccnc1,-3,0,0,2396,2,/,/,/
N#Cc1nc(-c2ccccc2F)oc1NCc1ccccc1,3,-1,0,5810,-10,/,/,/
O=C(Nc1ccccc1C(=O)Nc1nncs1)c1ccccc1,7,-1,4,3230,40*,0,-5,2
C=CC(=O)Nc1ccc(N(C)c2ccnc(Nc3ccc(N4CCN(C)CC4)cc3)n2)cc1,-16,0,4,2818,-58,/,/,/
S=c1nc(Cc2ccccc2)[nH]c2ccccc12,-8,-12,6,15764,51*,-1,-5,-1
CCOC(=O)CCCCC(=O)c1[nH]c(=O)[nH]c1Cn1cnc2ccccc21,-6,5,5,5662,34,0,-10,-3
COc1cc(CC(=O)N2CCN(S(=O)(=O)c3ccc(C)cc3)CC2)cc(OC)c1OC,0,1,-3,3526,3,/,/,/
COc1ccc(-c2cc(C(=O)Nc3ccc(F)cc3F)no2)cc1,32*,0,-18,3706,-2,1,-4,0
CCOC(=O)C1CCN(C(c2cc3ccc(C)c(C)c3[nH]c2=O)c2nnnn2C2CCCCC2)CC1 (stereo not given),12,33*,-21,60118*,38*,-2,-5,-4
Cn1c2ccccc2c2nnc(SCC(=O)NC3CC3)nc21,0,-1,9,3650,-1,/,/,/
CN(C)S(=O)(=O)c1cccc(-c2cn3ccccc3n2)c1,-6,-1,3,2379,-18,/,/,/
CC1(C(=O)NS(=O)(=O)c2ccc(C#N)cc2)CCN1C(=O)CCC1CCCC1 (stereo not given),-8,0,/,4003,-3,/,/,/
COc1ccc(CNC(=O)C(C)OC(=O)Cn2cnc3c2c(=O)n(C)c(=O)n3C)cc1 (stereo not given),1,-3,3,6788,-7,/,/,/
Cc1nc2c(C)cccc2c2c1CCN2c1ccccc1F,35*,?,8,3906,?,0,-5,0
Cc1csc2nc(O)c(C(=O)NCc3ccc4c(c3)OCO4)c(=O)n12,/,/,4,/,/,/,/,/
COc1ccc(S(=O)(=O)N(C)C)cc1NC(=O)CCNC(=O)c1ccco1,6,0,6,3795,41*,0,-3,2
CCOC(=O)c1cnc(SC2CC(=O)N(c3cccc(OC)c3)C2=O)nc1N (stereo not given),2,2,6,3383,34,2,-4,-1
CCN(CC)c1ccc(C(=O)NC(=S)N2CCN(Cc3ccc4c(c3)OCO4)CC2)cc1,6,-13,4,22907*,51*,-12,-5,-3
COc1cccc(NC(=O)c2oc3ccccc3c2NC(=O)C(C)(C)C)c1,-14,44*,1,6579,53*,-1,-3,0
COc1ccc(S(=O)(=O)N2CCC(C(=O)N3CCN(C)CC3)CC2)cc1OC,-7,-1,10,3603,-12,/,/,/
SMILES,Anthrax LF prot,BoNT-A LC inh2,MazEF act,Autofluor counter,BoNT-F LC inh,BoNT-A LC CP1,BoNTF LC inh 1,Anthrax LF CP1
Cc1cccc(C(=O)N2CCC[C@H]2C(=O)N2CCC[C@H]2C(=O)NCc2ccncc2)c1,-5,-1,/,6161,-9,/,/,/
COc1ccc(NS(=O)(=O)c2cccc(C(=O)N3CCN(C/C=C/c4ccccc4)CC3)c2)cc1,-5,0,10,3955,-9,/,/,/
C[C@@H]1CN([C@H](C)CO)C(=O)CCCn2cc(nn2)CO[C@H]1CN(C)C(=O)Nc1ccnc(N2CCOCC2)c1,-5,0,4,3488,-4,/,/,/
CCCS(=O)(=O)NCc1ccc2c(c1)cc(C)n2C,3,69*,-21,?,-41,1,-14,-2
O=C1CCCCN1CCC(=O)N1CCCC(N2CCN(c3ccccc3)CC2)C1 (stereo not given),0,1,16,5154,3,/,/,/
CN1CCN(c2nc3c(c(=O)[nH]c(=O)n3C)n2Cc2ccc([N+](=O)[O-])cc2)CC1,-6,-3,-3,3713,-20,/,/,/
CCOCCCNC(=O)C(c1ccc(C)cc1)N(Cc1ccc2c(c1)OCO2)C(=O)CNC(C)=O (stereo not given),-3,0,3,3476,35*,0,1,-1
COc1cccc(NC(=O)Cc2nnc(SCC(=O)NC3CCCC3)n2C)c1,-8,0,-30,3613,8,/,/,/
COc1ccc(NS(=O)(=O)c2cccc(C(=O)Nc3cccc(C(=O)O)c3)c2)cc1,-10,-2,-2,4059,?,1,15,-4
COc1ccccc1NCC(=O)N1CCN(S(=O)(=O)c2ccccc2)CC1,32*,-8,-6,?,-12,2,2,2
COc1ccccc1N1N=C(c2ccc([N+](=O)[O-])cc2)CC1c1ccccc1 (stereo not given),-5,38*,-5,16503*,27,48*,28,1
COc1ccc(CCNC(=O)C2CCN(S(=O)(=O)N3CCOCC3)CC2)cc1OC,0,4,-1,11415,36*,-2,3,-1
CCc1cc2cccc(C)c2nc1SCC(=O)NC1CCCC1,4,-1,11,3309,37*,1,-3,-2
CCOC(=O)C1CCN(C(=O)c2cc(S(=O)(=O)N3CCOCC3)ccc2C)CC1,?,?,3,5109,?,/,/,/
O=C(NC1CS(=O)(=O)CC1NCc1ccccc1)c1ccccc1 (stereo not given),5,5,-1,8686,72*,0,-4,0
O=C(NCC(=O)N1CCCC1)c1ccc(Cl)cc1,31*,0,1,2980,13,0,-3,0
Cc1ccc(-c2csc3nc4c5ccccc5c(NCCCN(C)C)nn4c(=O)c23)cc1,13,36*,-15,5593,-2,11,-12,4
CN(CC(=O)NC1CCN(Cc2ccccc2)CC1)S(=O)(=O)c1ccc(Br)s1,2,2,2,3897,8,/,/,/
Cc1ccc(NC(=O)CCc2ccc(S(=O)(=O)NC3CCCCC3)cc2)cc1,-1,0,0,2948,-3,/,/,/
